Jurkat NFkB inh: inhibitors of the PMA/ionomycin-induced NF-kB reporter in Jurkat cells | AID 435003 | 0.53% of 330,000 active | PMA/ionomycin-induced NF-kB luciferase reporter, luminescence | inhibition, % at 4 µM; in the data active = inhibition above about 50%
Beta cell apopt: blocks beta cell apoptosis; INS-1E cytokine-induced death, ATP luminescence, 48 h; percent of positive-control rescue, neutral wells zero; protection from apoptosis, % (test concentration not listed); 0.8% of 300,000 active; AID 435005;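 active = Every replicate reaches about 75%, or at least half do and their mean reaches it too, limit read from the data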;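 also: higher means more ATP so stronger rescue from cytokine killing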
Bfl-1 A1 inh: inhibitors of the anti-apoptotic protein A1, read as caspase activation. MEF A1-2A-BIM cells, Caspase-Glo 3/7 luminescence, 3 h; percent of clofoctol response, vehicle zero. caspase activation, % (concentration not given with the values). 0.066% of 330,000 active;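 active = over half of replicate activation scores above 10%, or exactly half above 10 with the replicate mean above 10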
Mdm2-MdmX inh: human Mdm2/MdmX binding inhibition; O15151+Q00987; SaOS-2 split-luciferase Mdm2/MdmX complementation, luminescence; inhibition, % at 8 µM; 3% of 330,000 active;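 active = inhibition of at least 50% at 8 µM in the primary screen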
Target sequence (O15151 whole entry, looked up): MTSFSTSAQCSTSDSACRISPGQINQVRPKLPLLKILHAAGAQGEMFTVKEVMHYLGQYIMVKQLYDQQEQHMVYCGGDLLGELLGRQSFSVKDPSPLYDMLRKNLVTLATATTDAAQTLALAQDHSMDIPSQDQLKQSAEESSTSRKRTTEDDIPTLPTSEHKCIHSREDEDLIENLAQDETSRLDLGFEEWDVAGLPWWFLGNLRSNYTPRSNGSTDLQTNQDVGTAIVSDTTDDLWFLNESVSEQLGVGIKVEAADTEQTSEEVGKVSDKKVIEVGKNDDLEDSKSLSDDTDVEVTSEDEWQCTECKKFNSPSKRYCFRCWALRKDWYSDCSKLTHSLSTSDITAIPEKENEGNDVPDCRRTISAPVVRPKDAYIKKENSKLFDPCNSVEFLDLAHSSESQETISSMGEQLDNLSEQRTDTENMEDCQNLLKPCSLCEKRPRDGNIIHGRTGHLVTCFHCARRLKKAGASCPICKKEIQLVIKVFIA
Target sequence (Q00987 whole entry, looked up): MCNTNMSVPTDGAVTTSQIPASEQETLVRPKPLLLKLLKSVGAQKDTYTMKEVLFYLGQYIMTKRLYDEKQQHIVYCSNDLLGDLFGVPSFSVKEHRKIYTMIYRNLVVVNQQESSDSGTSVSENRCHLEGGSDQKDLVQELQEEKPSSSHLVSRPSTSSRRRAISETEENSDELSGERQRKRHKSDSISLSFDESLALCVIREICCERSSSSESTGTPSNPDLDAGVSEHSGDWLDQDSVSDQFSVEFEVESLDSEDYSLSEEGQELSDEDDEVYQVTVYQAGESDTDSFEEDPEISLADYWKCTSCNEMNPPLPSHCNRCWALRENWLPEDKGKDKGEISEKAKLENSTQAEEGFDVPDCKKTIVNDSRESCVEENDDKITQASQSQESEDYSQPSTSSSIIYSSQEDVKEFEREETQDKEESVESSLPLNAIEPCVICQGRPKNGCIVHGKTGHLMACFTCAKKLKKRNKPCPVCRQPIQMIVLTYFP
697 NFkB inh: lowers PMA/ionomycin-induced NF-kB signal in 697 B cells. 697 B-cell NF-kB luciferase reporter, 16 h. inhibition, % at 4 µM. 0.33% of 330,000 active. AID 435022; in the data active = inhibition above about 35%
NTR1 ag: agonists of human neurotensin receptor NTR1. P30989. NTR1-U2OS beta-arrestin-GFP spot imaging, agonist mode. activation, % at 20 µM. 0.17% of 330,000 active;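 active = activation at or above 40% of the spot to cytoplasm intensity ratio, with at least 20 cells analyzed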
Mdm2 MdmX conf: human Mdm2/MdmX binding inhibition, confirmed; luminescent assay; shares compounds with Mdm2-MdmX inh; 55% of 10,000 active; inhibition, % at 8 µM; AID 489028; in the data active = inhibition above about 40%
Full FLuc ctr: full-length luciferase inhibition in Mdm2/MdmX counter-screen; inhibition, % at 8 µM; shares compounds with Mdm2-MdmX inh; AID 504607; SaOS-2 full-length luciferase counterscreen, luminescence; 77% of 6,200 active;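 active = mean inhibition at 8 µM reaching about 37%, which flags the compound as non-specific, limit read from the data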;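 also: p53-null SaOS-2 cells with luciferase driven by a doxycycline-inducible promoter; compound on cells about two nights before reading with doxycycline added after day one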
Of the large screens only hits and unclear results are named; the others gave an inactive call (follow-up assays come after a bar, where shown). Only some compounds are listed: those with a hit (about 3.8% of all), similar ones and a draw of the others.

CCOC(=O)CSc1nnc(NC(=O)CN2CCCCC2)s1	none
COCCCNc1c2c3c(cccc3[nH]c1=O)C(=O)c1ccccc1-2	Mdm2-MdmX inh 57.1 | Mdm2 MdmX conf 57.8 | Full FLuc ctr 86.3
Cc1ccc(NC(=O)CN2CCOCC2)cc1C	none
Clc1ccc(NCc2ccsc2)cc1	none (no result: Beta cell apopt)
C=C(C(=O)c1ccccc1)C(CC(=O)c1ccccc1)c1ccccc1 (centres undefined)	Mdm2-MdmX inh 101 | Mdm2 MdmX conf 99 | Full FLuc ctr 55
O=C(Nc1ccc(NC(=O)c2ccc(Cl)cc2Cl)cc1)c1cccs1	Mdm2-MdmX inh 72 | Mdm2 MdmX conf inactive
CN(CCOc1ccccc1)C(=O)C1CCC(=O)N(CCc2ccc(Cl)cc2)C1 (centres undefined)	none
Cc1cc(C)c(C)c(OCCN2CCOCC2)c1	none
CCc1c(C2(O)CCCCC2)[nH]c2ccc(C(F)(F)F)cc12	Mdm2-MdmX inh 81.7 | Mdm2 MdmX conf inactive
Cc1nn(-c2ccccc2)c(N2CCCC2)c1/C=N/NC(=O)c1cc(-c2ccccn2)nc2ccccc12	Mdm2-MdmX inh 63.3 | Mdm2 MdmX conf inactive
Cc1cc(-c2ccccc2)nc(N2CCN(c3ccccn3)CC2)n1	Mdm2-MdmX inh 59 | Mdm2 MdmX conf inactive
C=CCN(c1ccccc1)S(=O)(=O)c1cccc(C(=O)N(CC)CC(=O)Nc2c(F)cccc2F)c1	none
Cc1nc2sc3c(NCc4ccco4)ncnc3c2c2c1COC(C)(C)C2	Mdm2-MdmX inh 63 | Mdm2 MdmX conf 46 | Full FLuc ctr 37
Cn1cc([N+](=O)[O-])c(C(=O)Nc2ccc(-c3nc4ccccc4[nH]3)cc2)n1	none
CC1(C)CC[C@]2(C(=O)O)CC[C@]3(C)C(=CC[C@@H]4[C@@]5(C)CC[C@H](O[C@@H]6O[C@H](C(=O)O)[C@@H](O)[C@H](O[C@@H]7OC[C@H](O)[C@H](O)[C@H]7O)[C@H]6O)C(C)(C)[C@@H]5CC[C@]43C)[C@@H]2C1	Beta cell apopt 108.6, Mdm2-MdmX inh 79.2 | Mdm2 MdmX conf inactive | Full FLuc ctr 44.2
Cc1ccc(-c2nnc3c(C(F)(F)F)nc4ccccc4n23)cc1	Mdm2-MdmX inh 53.6 | Mdm2 MdmX conf inactive
O=C(Nc1ccc(N2CCOCC2)cc1)c1cnsn1	Mdm2-MdmX inh 70.2 (no result: Beta cell apopt, Bfl-1 A1 inh) | Mdm2 MdmX conf 67.8 | Full FLuc ctr inactive
COc1ccccc1-c1cc(C(F)(F)F)nc(S(C)(=O)=O)n1	Mdm2-MdmX inh 97.1 | Mdm2 MdmX conf 79.2 | Full FLuc ctr 53.2
NC(=O)NC(Cc1ccccc1)C(=O)N1CCN(S(=O)(=O)c2ccc(Cl)cc2)CC1 (centres undefined)	none
CCc1cc(C(=O)c2ccc(C)cc2)c(NC(=O)CCl)s1	none
Cn1c(=O)oc2cc(S(=O)(=O)N3CCCC(C(=O)NC4CCCc5ccccc54)C3)ccc21 (centres undefined)	Mdm2-MdmX inh 76.2 | Mdm2 MdmX conf 69.8 | Full FLuc ctr 54.4
CCc1ccccc1NC(=S)N1CCCCCC1	none
C=CCN1C(=O)/C(=C2/Sc3ccc(OC)cc3N2C)SC1=Nc1cccc(O)c1	Mdm2-MdmX inh 66.9 | Mdm2 MdmX conf inactive
Cc1nc2ccc([N+](=O)[O-])cc2c(=O)n1Cc1ccccc1Br	none
O=C(N/N=C/c1ccc(Cl)c([N+](=O)[O-])c1)c1cc(-c2ccccc2)nc2ccccc12	Mdm2-MdmX inh 100.2 | Mdm2 MdmX conf inactive
CN(c1cccc(NC(=O)CN(c2ccc(C34CC5CC(CC(C5)C3)C4)cc2)S(C)(=O)=O)c1)S(C)(=O)=O	Mdm2-MdmX inh 75.8 | Mdm2 MdmX conf 53.6 | Full FLuc ctr 78.1
Cn1cnnc1Sc1ccc(/C=C/C(=O)c2ccc(O)cc2)cc1[N+](=O)[O-]	Mdm2-MdmX inh 51 | Mdm2 MdmX conf inactive | Full FLuc ctr 53
Cc1ccc(NC(=O)CCl)cc1S(=O)(=O)N1CCCCCC1	Mdm2-MdmX inh 97 | Mdm2 MdmX conf inactive
CCC(C)NS(=O)(=O)c1ccc(NC(=O)C(Sc2ccccc2)c2ccccc2)cc1 (centres undefined)	Mdm2-MdmX inh 56 | Mdm2 MdmX conf 44 | Full FLuc ctr 70
O=C(O)CCSc1nnc(COc2ccc(Cl)cc2)n1-c1ccccc1	Bfl-1 A1 inh inconclusive
Cc1ccc(C)c(SCC(=O)NCC(c2ccco2)N2CCCCC2)c1 (centres undefined)	none
COc1ccc(-c2csc(NC(=S)NC(=O)c3ccco3)n2)cc1Br	Mdm2-MdmX inh 82 | Mdm2 MdmX conf 56 | Full FLuc ctr inactive
CCC(C)(C)NC(=O)c1ccc(Sc2nncn2C)c([N+](=O)[O-])c1	none
O=c1c2c(nc3c(-c4cccc5ccccc45)c[nH]n13)CCC2	none
CNC(=O)c1c(O)c2cccc3c2n(c1=O)CCC3	Mdm2-MdmX inh 75 (no result: Beta cell apopt) | Mdm2 MdmX conf 84 | Full FLuc ctr 47
Cc1ccc(C)c(S(=O)(=O)Nc2cc3c4c(c2)CCC(=O)N4CCC3)c1	none
Cc1cccc(-c2cc3nc4c(c(N5CCOCC5)n3n2)CCCC4)c1	Mdm2-MdmX inh 65 | Mdm2 MdmX conf inactive
Cc1nc2cc(-c3ccccc3)sc2c(=O)n1N	Beta cell apopt inconclusive, Mdm2-MdmX inh 62.3 | Mdm2 MdmX conf 55.6 | Full FLuc ctr inactive
COc1ccc(-c2csc(NC(=S)NC(=O)/C=C/c3ccco3)n2)cc1OC	none (no result: Jurkat NFkB inh, Mdm2-MdmX inh, 697 NFkB inh, NTR1 ag)
N#CCCn1cc(C(=O)CN2C(=O)C(=O)N(C3CCCC3)C2=O)c2ccccc21	none (no result: Beta cell apopt, Bfl-1 A1 inh)
C/C(=N\NC(=O)c1nnn(-c2nonc2N)c1-c1cccs1)c1cccc(O)c1	none
Cc1cccc(C(=O)NC(C(=O)Nc2nc(-c3ccccn3)cs2)C(C)C)c1 (centres undefined)	Mdm2-MdmX inh 74 | Mdm2 MdmX conf 57 | Full FLuc ctr inactive
O=C(Nc1nc(-c2ccccn2)cs1)c1cc2ccccc2o1	Mdm2-MdmX inh 52 | Mdm2 MdmX conf 55 | Full FLuc ctr 53
CC(C)c1nnc(NC(=O)C2CCCN(C(=O)Nc3ccc(F)cc3)C2)s1 (centres undefined)	none
CC(=O)c1cccc(CN2CCC(C(=O)Nc3ccc(-c4cccc(C)c4)cc3)CC2)c1	Mdm2-MdmX inh 52 (no result: Beta cell apopt) | Mdm2 MdmX conf inactive
CC1CN(S(=O)(=O)c2ccc(C(=O)Nc3nnc(-c4ccc5c(c4)CCCC5)o3)cc2)CC(C)O1 (centres undefined)	Mdm2-MdmX inh 67 | Mdm2 MdmX conf inactive | Full FLuc ctr 59
CC(=O)NC1=NN(C(C)=O)C(C)(c2cccs2)S1 (centres undefined)	Mdm2-MdmX inh 55 | Mdm2 MdmX conf 42 | Full FLuc ctr 52

Screens as filed in PubChem.
